Experimental data taken from ChEMBL document CHEMBL3988442, “University of Dundee, Small-Polar-MMV Screening Library” (2021).
Among all 48,000 compounds or so, about 13,000 (27%) showed an effect of 50% or more. The list shows a part of the results.

Each compound was assayed on Wolbachia pipientis (assay: Anti-Wolbachia Cell-Based Screen). Settings: 5 µM.
Type: functional
Design: scale not given: in the data most compounds retested in dose-response had high values
For `COc1ccc(C)cc1CN1CCN(Cc2nccn2C)CC1`, the “Percent Effect” value was -6.315%.
In the case of `O=C(O)c1nnn(Cc2cccc(C(F)(F)F)c2)c1-c1ccccn1`, the “Percent Effect” value is reported as 11.55%.
For `CC(c1nc(C2CC2)no1)N1CCN(CCS(C)(=O)=O)CC1` (configuration not stated), the “Percent Effect” value was 9.574%.
`CCCC1CCCN(C(=O)Nc2cccnc2OC)CC1` (configuration not stated) was tested, and the “Percent Effect” value was 9.171%.
`CN1CC(=O)N(C2CCNC2)Cc2c(NC3CCCC3)ncnc21` (configuration not stated) was tested, and the “Percent Effect” value was 104.3%.
In the case of `CC(C)(C)OC(=O)NCC1CCN(C(=O)c2ccccc2O)CC1`, the “Percent Effect” value is reported as 15.84%.
`Cc1noc([C@]23COC[C@H]2CN(C(=O)N2CCCC2)C3)n1` was tested, and the “Percent Effect” value was 106.7%.
In the case of `Cc1ccc(CS(=O)(=O)CC(=O)NCCCOC(C)C)cc1`, the “Percent Effect” value is reported as 104.7%.
For `Cn1cc(C(=O)Nc2ccc3c(c2)N(C(=O)c2ccco2)CC3)nn1`, the “Percent Effect” value was 115.2%.
With `Cc1nc2c(c(C)c1CC(=O)NCc1cccc(C#N)c1)c(=O)[nH]n2C` the “Percent Effect” value was 1.091%.
`O=C(O)C(F)(F)F.O=C(c1cc(C2CC2)on1)N1C[C@@H]2COC[C@]2(COc2cccnc2)C1` was tested, and the “Percent Effect” value was 101.2%.
For `Cc1cnc(N2CC[C@@]3(O)CCCC[C@H]3C2)nc1-c1ccnn1C`, the “Percent Effect” value was -8.985%.
For `Cc1nc(C)n(CC2CCCN(CC(=O)Nc3c(C)n[nH]c3C)C2)n1` (configuration not stated), the “Percent Effect” value was -12.55%.
`Cc1ccccc1CN1CCNC(=O)C1CC(=O)NCC1CCCCC1` (configuration not stated) was tested, and the “Percent Effect” value was 13.06%.
In the case of `Cc1cccnc1NC(=O)C(C)Cn1nc(C(F)(F)F)cc1C` (configuration not stated), the “Percent Effect” value is reported as 5.887%.
`Cc1nc(CC(C)C)sc1C(=O)N1CCC1` was tested, and the “Percent Effect” value was -0.1519%.
With `O=C(Cc1ccc2c(c1)OCO2)N1CCN(c2ccncc2)CC1` the “Percent Effect” value was -22.19%.
With `O=C(CN1CCCC1)N1CCCC1c1nc(O)cc(-c2ccccn2)n1` (configuration not stated) the “Percent Effect” value was 91.97%.
`COC(=O)CSc1nnc2[nH]c(=O)c3c(n12)CCCC3` was tested, and the “Percent Effect” value was -5.705%.
`Cc1cnc(N2CC3(CCN(S(=O)(=O)C4CC4)C3)C2)nc1.O=C(O)C(F)(F)F` was tested, and the “Percent Effect” value was -3.978%.
`COc1ccc(COCC(O)CN(C)c2ccc(C)cc2C)cc1` (configuration not stated) was tested, and the “Percent Effect” value was 10.8%.
`CC(=O)N1CCCC(C(=O)NCCc2ccc(F)c(Br)c2)C1` (configuration not stated) was tested, and the “Percent Effect” value was 78.71%.
In the case of `Cc1cc(C(N)=O)ccc1NC(=O)c1nc(N2CCCCC2)ncc1Cl`, the “Percent Effect” value is reported as -13.62%.
For `Cn1nnnc1SCc1cc2c(cc1Cl)OCO2`, the “Percent Effect” value was 119.1%.
`CCCC(C)CN1CCC(n2cc(CCCO)nn2)CC1` (configuration not stated) was tested, and the “Percent Effect” value was -3.716%.
For `CCN1CCN(C)C(=O)C12CCN(Cc1csc(C)n1)CC2.O=C(O)C(F)(F)F`, the “Percent Effect” value was 113.1%.
`O=C(O)C(F)(F)F.O=C([C@@H]1CC[C@@H]2[C@@H](CCN2Cc2ccoc2)O1)N1CCCC1` was tested, and the “Percent Effect” value was 8.52%.
`Cc1ccsc1[C@@H]1CCN(C(=O)CCc2cc(O)no2)C[C@H]1O` was tested, and the “Percent Effect” value was 2.962%.
With `COc1cccc(CN2CCCC3(CCN(C(CO)CO)C3)C2)c1` (configuration not stated) the “Percent Effect” value was -0.6359%.
With `O=C(c1ccc[nH]1)N1CCC2(CC1)C(=O)Nc1ccccc12` the “Percent Effect” value was -2.806%.
`COc1cccc2c1OCCCN(c1nc(C)nc3c1CCNCC3)C2` was tested, and the “Percent Effect” value was -7.329%.
In the case of `O=C(NCC(O)c1ccc(Cl)s1)c1ccoc1` (configuration not stated), the “Percent Effect” value is reported as 3.126%.
With `COc1ccc(CN(C)Cc2cccc(C#N)c2)c(OC)c1` the “Percent Effect” value was 0.7087%.
For `NC(=O)c1cnn2c1NCC(CNCC1(c3ccccc3)CCCC1)C2` (configuration not stated), the “Percent Effect” value was 95.13%.
For `COc1cc(Cl)cc(C(=O)N2CCC3(CC2)CNC(=O)C3)c1`, the “Percent Effect” value was -6.802%.
In the case of `CCOc1ccc(C#N)cc1NCC(=O)NC(=O)NC`, the “Percent Effect” value is reported as 104.9%.
`CCOc1ncccc1C(=O)NCC(O)c1ccc(F)c(F)c1` (configuration not stated) was tested, and the “Percent Effect” value was -43.97%.
With `Cc1ccc(-c2cn[nH]c2C2CCCN(c3nccc(N)n3)C2)cc1` (configuration not stated) the “Percent Effect” value was 6.644%.
For `O=C(Cn1c(=O)oc2ccccc21)NCC(O)c1ccc2c(c1)CCO2` (configuration not stated), the “Percent Effect” value was -5.514%.
For `CCc1csc(C2CCCN(C(=O)c3c[nH]c(C)n3)C2)n1` (configuration not stated), the “Percent Effect” value was 6.503%.
For `CN(C)C(=O)[C@@H]1CCO[C@@H]2CCN(c3ncccn3)C[C@H]21`, the “Percent Effect” value was 1.087%.
For `CS(=O)(=O)N[C@@H]1CN(C(=O)c2cc3ccccc3s2)C[C@H]1O`, the “Percent Effect” value was 153.3%.
`CCC(=O)c1cccc(S(=O)(=O)NC(C)C#N)c1` (configuration not stated) was tested, and the “Percent Effect” value was -8.003%.
`CN(C)[C@H]1COC[C@@H]2CN(Cc3ccc4c(c3)OCO4)C[C@@H]21.O=C(O)C(F)(F)F.O=C(O)C(F)(F)F` was tested, and the “Percent Effect” value was -0.2221%.
With `CC1CN(CC(=O)NC2CCCC2)CCN1c1ccc2nncn2n1` (configuration not stated) the “Percent Effect” value was 1.075%.
For `CCN(CC)c1nc2sc(C(=O)NCC(=O)OC)cc2s1`, the “Percent Effect” value was -6.557%.
For `O=C(c1cscn1)N1CCC(Cc2cnc3[nH]ccc3c2)C1` (configuration not stated), the “Percent Effect” value was 91.07%.
`COC[C@H]1CNC(=O)[C@@H]2CCN(Cc3ccc(F)cc3)CC[C@H]12.O=C(O)C(F)(F)F` was tested, and the “Percent Effect” value was -11.52%.
`CC(C)c1nn(C)c(Cl)c1CNCC(=O)N1CCN(C)CC1.Cl` was tested, and the “Percent Effect” value was 99.42%.
In the case of `CCN(C)C[C@@H]1CN(Cc2cccc(Cl)c2)C[C@@H]1CO`, the “Percent Effect” value is reported as -21.33%.
`O=C(c1cccn1Cc1cccs1)N1CCN(C2CC2)CC1` was tested, and the “Percent Effect” value was 5.207%.
For `CC1=C[C@@H](CN2CCC(O)CC2)[C@H](C(C)C)C[C@H]1Cc1nnc(C)o1`, the “Percent Effect” value was 4.973%.
In the case of `O=C(NCCCc1ccc(F)cc1)c1ccc(N2CCOCC2)cc1`, the “Percent Effect” value is reported as -12.9%.
In the case of `CC(C(=O)N1CCOCC1)S(=O)(=O)Cc1nc(C(C)(C)C)no1` (configuration not stated), the “Percent Effect” value is reported as -2.634%.
With `CCc1cc(N(C)Cc2nonc2C)nc(N(C)C)n1` the “Percent Effect” value was 93.32%.
`COc1cc(CN(C)C(=O)NCC(=O)NC(C)C)ccc1SC` was tested, and the “Percent Effect” value was -30.2%.
In the case of `COCCn1/c(=N/C(=O)C(C)C)sc2cc(Cl)ccc21`, the “Percent Effect” value is reported as 4.263%.
With `COc1ccc(CC(=O)N2CC[C@@]3(O)CCNC[C@H]3C2)c(OC)c1` the “Percent Effect” value was -12.62%.
In the case of `COc1cccc2c1OCC(C(=O)NCCn1nc(C)c(Cl)c1C)C2` (configuration not stated), the “Percent Effect” value is reported as -38.77%.
With `CCc1nnc2n1CCN(Cc1csc(Cc3ccccc3)n1)C2` the “Percent Effect” value was 110.3%.
With `Fc1ccc(OCc2nnc([C@H]3CCN(Cc4ccncc4)C3)o2)cc1` the “Percent Effect” value was 12.6%.
`Cc1cc(C)n(CCCNC(=O)C(C)NC(=O)CC2CCCCC2)n1` (configuration not stated) was tested, and the “Percent Effect” value was 122.8%.
`CCN1CC(=O)c2sc(NC(C)C)nc2C1` was tested, and the “Percent Effect” value was 96.98%.
For `CS(=O)(=O)CCOCCNc1ccc2ccc(F)cc2n1`, the “Percent Effect” value was 5.905%.
`O=S1(=O)C[C@@H]2[C@H](C1)N(Cc1cc(Cl)cc(Cl)c1)CCN2CCO` was tested, and the “Percent Effect” value was 13.48%.
`CC(=O)NCC(=O)N1C[C@@H]2CC[C@H](Oc3ccccc3Cl)[C@@H]2C1` was tested, and the “Percent Effect” value was 95.47%.
With `Cc1cnc(-c2nc(C3CCCN(Cc4ccccc4C)C3)no2)cn1.Cl` (configuration not stated) the “Percent Effect” value was 93.62%.
In the case of `CCN1CC(C(=O)N2CCN(CCn3cccc3)CC2)CC1=O` (configuration not stated), the “Percent Effect” value is reported as -5.842%.
`CCN1CCCC1CNC(=O)CCc1cccs1` (configuration not stated) was tested, and the “Percent Effect” value was -0.4602%.
`CCS(=O)(=O)N1CCc2onc(CNc3ncccn3)c2C1` was tested, and the “Percent Effect” value was 3.304%.
In the case of `Cc1cnc(N2CC3(CCN(C(=O)c4cccnc4)C3)C2)nc1.O=C(O)C(F)(F)F`, the “Percent Effect” value is reported as -3.598%.
In the case of `O=C(CCn1c(=O)oc2ccccc21)NCC(O)c1ccc(Cl)cc1` (configuration not stated), the “Percent Effect” value is reported as 131.9%.
For `CCn1cc(S(=O)(=O)N(C)Cc2c(Br)cnn2CC)c(C)n1`, the “Percent Effect” value was 5.348%.
`O=C(Nc1ccccc1OCC1CCCCO1)c1ccc(O)nc1` (configuration not stated) was tested, and the “Percent Effect” value was 2.227%.
In the case of `Cc1cccc(CN2CCn3cc(CNC(=O)CC4CC4)nc3C2)n1`, the “Percent Effect” value is reported as 3.137%.
For `O=C(CCc1nc(-c2cccnc2)no1)N(CC1CCOC1)C1CC1` (configuration not stated), the “Percent Effect” value was -0.4889%.
`CNC(=O)c1cccc(CNC(=O)C2CC(=O)N(CCN(C)C)C2)c1` (configuration not stated) was tested, and the “Percent Effect” value was -3.95%.
In the case of `C=C(C)COc1ccccc1CN1CCCC(C(=O)NCCCO)C1` (configuration not stated), the “Percent Effect” value is reported as 100.8%.
`CS(=O)(=O)CC(=O)N1C[C@H]2CCC[C@@]2(COc2ccccn2)C1.O=C(O)C(F)(F)F` was tested, and the “Percent Effect” value was 109.7%.
`O=C(c1ccc(O)cc1)N1CCN(C(=O)c2ccc3c(c2)COC3)CC1` was tested, and the “Percent Effect” value was -5.572%.
For `CC(C)C(=O)N1CCN(C(=O)c2cc(C(C)C)on2)[C@H]2CS(=O)(=O)C[C@H]21`, the “Percent Effect” value was -2.919%.
In the case of `COc1ccc(-n2cnnc2CC2CCNCC2)cc1`, the “Percent Effect” value is reported as -7.776%.
With `Cc1cc(C)n(CC(=O)N2CCC(NS(=O)(=O)c3ccccc3)CC2)n1` the “Percent Effect” value was -8.172%.
For `O=C(c1cscn1)N1CCC2(CCN(Cc3nccs3)CC2)CC1`, the “Percent Effect” value was -43.87%.
`O=C(c1ccc[nH]1)N1Cc2nccn2CC(COc2cccnc2)C1` (configuration not stated) was tested, and the “Percent Effect” value was 86.9%.
In the case of `c1ccc(CN2CCC(Nc3ncnc4c3CCNCC4)C2)cc1` (configuration not stated), the “Percent Effect” value is reported as 76.79%.
With `O=c1ccncn1Cc1csc(C2CC2)n1` the “Percent Effect” value was -22.65%.
`Cc1noc2nc(C3CCN(Cc4ccncc4)CC3)cc(C(F)F)c12` was tested, and the “Percent Effect” value was -5.85%.
In the case of `Cc1n[nH]cc1CNC(=O)CCCc1cccs1`, the “Percent Effect” value is reported as -6.834%.
In the case of `CCCC(=O)N1CCC(Nc2ncc(Br)cn2)CC1`, the “Percent Effect” value is reported as -8.622%.
In the case of `Cc1cc(Nc2ccc(F)cn2)cc(C2CCN(Cc3ncc[nH]3)C2)n1` (configuration not stated), the “Percent Effect” value is reported as 87.11%.
For `COCCn1ccnc1CN(Cc1ccccn1)CC(C)C`, the “Percent Effect” value was -12.4%.
In the case of `CCn1cnnc1CCNc1nc(C)cc(C)c1C#N`, the “Percent Effect” value is reported as 126.1%.
In the case of `Cn1ccc(C(=O)NCc2ccc(N3CCCC3)nc2)cc1=O`, the “Percent Effect” value is reported as -7.824%.
`Cc1noc([C@H]2C[C@H]3OCC[C@H]3N(Cc3cccs3)C2)n1.O=C(O)C(F)(F)F` was tested, and the “Percent Effect” value was -3.779%.
`CC(=O)c1ccc(N2CCCC(CO)(Cc3ccccc3F)C2)nc1` (configuration not stated) was tested, and the “Percent Effect” value was -130%.
For `CNC(=O)CN1CCN(C(=O)Nc2ccc(C)s2)CC1`, the “Percent Effect” value was -4.084%.
